The target of assay [1] is DNA repair nuclease/redox regulator APEX1 (Homo sapiens) (UniProt P27695). Briefly: qHTS Validation Assay for Inhibitors of the Human Apurinic/apyrimidinic Endonuclease 1 (APE1) (AID 1705; note: potency is the fitted concentration of half-maximal effect). The essentials:
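Human APE1 was preincubated with compound for 15 min at room temperature, then 50 nM (final) THF-abasic double-stranded DNA substrate bearing 5'-TAMRA and 3'-BHQ-2 was added. Incision-driven fluorescence rise (ex 525/em 598 nm) was read kinetically.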
On the technique in general: qHTS replaces the single test concentration by a dilution series.

A short description of assay [2]: Counterscreen for APE1 Inhibitors: Fluorescent Dye Displacement Validation Assay (AID 1707). The method, boiled down: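 ThO 250 nM + dsDNA 50 nM (THF abasic site, 5'-TAMRA), Tris-HCl pH7.5/50mM NaCl/2 mM MgCl2/0.01% Tween-20; compounds pin-transferred; ex 480/em 540 nm endpoint. Neutral = no compound; no-DNA ThO wells = negative control.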
For assay [3], the target named is Endonuclease 4 (Escherichia coli (strain K12)) (UniProt P0A6C1). Briefly: Counterscreen for APE1 Inhibitors: qHTS Validation Assay for Inhibitors of Endonuclease IV (AID 1708). The method, boiled down: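 E. coli EndoIV at 2 nM final, preincubated 15 min at room temperature with compound, then 50 nM TAMRA/BHQ-2 THF abasic-site duplex added. Buffer: 50 mM Tris-HCl pH 7.5, 50 mM NaCl, 2 mM MgCl2, 1 mM DTT, 0.01% Tween-20. Kinetic fluorescence increase, third minus first read.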
For orientation: The purpose of a counterscreen is to sort out artefacts and off-target activity.

The nature of assay [4]: qHTS for differential inhibitors of proliferation of Plasmodium falciparum line D10 (AID 1877).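 Note: parasites grown with compound for 72 h before DNA staining.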 Note: potency is the fitted concentration of half-maximal effect.
A short description of assay [5]: qHTS for differential inhibitors of proliferation of Plasmodium falciparum line W2 (AID 1883).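 Note: parasites grown with compound for 72 h before lysis and staining.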 Note: potency is the fitted concentration of half-maximal effect. The conditions noted are these: Potency: Plasmodium falciparum W2 proliferation inhibition.
For assay [6], the target named is Ferritin light chain (Equus caballus) (UniProt P02791). Put plainly: qHTS Validation Assay for Identification of Novel General Anesthetics (AID 2323). Note: series mostly up to about 77 µM. The method, boiled down:
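Competitive displacement of profluorescent 1-aminoanthracene (1-AMA, 50% saturated solution in PBS) from 10 uM horse-spleen apoferritin. Compounds incubated 10 min at room temperature; fluorescence read at 380 nm excitation/535 nm emission, normalized to free 1-AMA and complex, fitted with four-parameter Hill equation.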

The target in assay [7] is ATP-dependent DNA helicase Q1 (Homo sapiens) (UniProt P46063). Put plainly: qHTS Validation Assay for Inhibitors of RecQ-Like Dna Helicase 1 (RECQ1) (AID 2353). The method, boiled down: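 50 nM RECQ1T1 preincubated 15 min with compound in Tris pH 8.0 buffer with MgCl2, DTT, Tween-20 and 2.5 ug/ml poly(dI-dC); started with 200 nM TAMRA/BHQ-2 forked duplex and 2 mM ATP. Unwinding read as fluorescence (525/598 nm), two reads 2 h apart.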

Assay [8] is described as follows: Cytometric Cell-Based qHTS for Inhibitors of the mTORC1 Signaling Pathway in MEF (Tsc2-/-, p53-/-) Cells (AID 2660).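 Note: percent of cells above a phospho-rpS6 to PI ratio cutoff in each well; series mostly up to about 38 µM.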 The essentials: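 Percent of cells positive for normalized phospho-S6 staining is reported, with the cutoff set from rapamycin (7.5 nM) versus DMSO wells. Tsc2-/-, p53-/- MEFs received compound for 24 hrs.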
Assay [9] can be described thus: High Content Imaging Cell-Based qHTS for Inhibitors of the mTORC1 Signaling Pathway in MEF (Tsc2-/-, p53-/-) Cells (AID 2666). The method, boiled down: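 Phospho-rpS6 (Ser235/236) immunofluorescence, normalized and scored as % positive cells using rapamycin and DMSO controls, was read in empty-vector Tsc2-/-, p53-/- MEFs after 24 h compound exposure at 37 C; propidium iodide counted cells.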

A short description of assay [10]: High Content Imaging Cell-Based qHTS for Inhibitors of the mTORC1 Signaling Pathway in MEF Cells (AID 2667).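 Note: Tsc2-/- p53-/- MEFs stably re-expressing wild-type Tsc2 exposed 24 h; series mostly up to about 38 µM.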 The method, boiled down:
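WT MEFs (Tsc2-/-, p53-/- re-expressing Tsc2), in DMEM + 10% FBS, were treated with compound for 24 h at 37 C. Cells were then fixed and stained for phospho-rpS6 Ser235/236 with propidium iodide as cell count. Values are % positive cells, with thresholds set against rapamycin-treated cells.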

Assay [11] in a line: Cytometry Cell-Based qHTS for Inhibitors of the mTORC1 Signaling Pathway in MEF cells (AID 2668).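 Note: Tsc2-/- p53-/- mouse embryonic fibroblasts stably re-expressing wild-type Tsc2; percent cells positive for phospho-rpS6 Ser235/236 relative to propidium iodide stain; series mostly up to about 38 µM.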 The essentials:
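WT MEFs (Tsc2-/-, p53-/- stably re-expressing WT Tsc2) in DMEM + 10% FBS received compounds 24 hrs after plating, for 24 hrs at 37 degree Celsius. Fixed cells stained with Alexa-488 anti-phospho-rpS6 Ser235/236 and propidium iodide; laser-scanning cytometry read-out.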

A short description of assay [12]: Validation screen for inhibitors of Lassa infection (AID 463096; calls by dose curve; note: potency is the fitted concentration of half-maximal effect).
Assay [13] is described as follows: qHTS for differential inhibitors of proliferation of Plasmodium falciparum line 7G8 (AID 1815).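 Note: parasite growth measured after three days of incubation.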 Note: potency is the fitted concentration of half-maximal effect.
Assay [14] can be described thus: qHTS for differential inhibitors of proliferation of Plasmodium falciparum line GB4 (AID 1816).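 Note: parasite growth measured after 72 h incubation.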 Note: potency is the fitted concentration of half-maximal effect. The following applies: Potency: Plasmodium falciparum GB4 proliferation inhibition.
A short description of assay [15]: qHTS for differential inhibitors of proliferation of Plasmodium falciparum line 3D7 (AID 1876). Note: potency is the fitted concentration of half-maximal effect.
The nature of assay [16]: qHTS for differential inhibitors of proliferation of Plasmodium falciparum line Dd2 (AID 1882). Note: nearly all actives have a fitted effect of over 65% in size. Note: potency is the fitted concentration of half-maximal effect. The conditions noted are these: Potency: Plasmodium falciparum Dd2 proliferation inhibition. The method, boiled down:
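Dd2-infected erythrocytes (0.3% parasitemia, 2.5% hematocrit final) incubated with compound 72 h at 37 C, 5% CO2; lysed with saponin/Triton buffer containing SYBR Green I, incubated overnight in the dark, then read by fluorescence (485/535 nm). Normalized to 0.29 uM artemisinin and DMSO.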

Assay [17] can be described thus: qHTS for differential inhibitors of proliferation of Plasmodium falciparum line HB3 (AID 1886).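 Note: parasites grown with compound for 72 h before SYBR Green readout.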 Note: potency is the fitted concentration of half-maximal effect. The following applies: Potency: Plasmodium falciparum HB3 proliferation inhibition.
The nature of assay [18]: Validation screen for small molecules that induce DNA re-replication in MCF 10A normal breast cells (AID 463097). Note: nearly all actives have a fitted effect of over 60% in size. The method, boiled down: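 Readout: Hoechst nuclear fluorescence intensity, 405 ex / 500-530 em, by scanning plate imager; re-replication scored as increase in nuclei with elevated DNA content. Cells exposed to compound 48 hr, 37 C, 5% CO2 beforehand.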

Records with an inconclusive call do not appear. Active and inactive are the calls of the source. Unless noted, calls come from the whole dose curve; as a rule, active = well fitted curve in the direction sought with a large enough effect; inconclusive = small, poorly fitted or top-dose-only effect, or another doubt; inactive = no such curve, though single readings can be large; an effect the other way counts as inactive or inconclusive.

In PubChem BioAssay (NCATS) one finds Potency and outcome data, which are given here for eight molecules.

ATP-dependent DNA helicase Q1 (Homo sapiens), sequence (P46063 whole entry, looked up): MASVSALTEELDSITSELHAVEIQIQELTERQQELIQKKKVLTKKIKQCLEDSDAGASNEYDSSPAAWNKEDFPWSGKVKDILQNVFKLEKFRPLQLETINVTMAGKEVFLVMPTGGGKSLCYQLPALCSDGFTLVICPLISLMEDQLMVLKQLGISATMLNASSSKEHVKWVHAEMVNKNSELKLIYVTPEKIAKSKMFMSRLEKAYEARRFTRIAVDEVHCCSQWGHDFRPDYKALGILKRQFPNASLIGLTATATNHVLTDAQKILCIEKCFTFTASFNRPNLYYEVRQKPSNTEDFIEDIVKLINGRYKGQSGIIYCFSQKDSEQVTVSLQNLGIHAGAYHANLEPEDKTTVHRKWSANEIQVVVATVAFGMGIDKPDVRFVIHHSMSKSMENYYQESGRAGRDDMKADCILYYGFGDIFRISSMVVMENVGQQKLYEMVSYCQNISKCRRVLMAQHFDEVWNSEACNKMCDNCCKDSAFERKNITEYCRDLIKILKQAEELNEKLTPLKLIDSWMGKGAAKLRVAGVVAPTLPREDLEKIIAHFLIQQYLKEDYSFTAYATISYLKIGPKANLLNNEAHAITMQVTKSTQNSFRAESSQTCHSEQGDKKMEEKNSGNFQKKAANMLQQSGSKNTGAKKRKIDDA
Ferritin light chain (Equus caballus), sequence (P02791 2-175 limits assumed): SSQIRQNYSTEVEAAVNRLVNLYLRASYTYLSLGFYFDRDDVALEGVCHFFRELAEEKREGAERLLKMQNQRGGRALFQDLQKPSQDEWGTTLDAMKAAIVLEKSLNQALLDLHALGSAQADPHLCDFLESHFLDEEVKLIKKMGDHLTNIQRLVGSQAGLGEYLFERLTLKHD
DNA repair nuclease/redox regulator APEX1 (Homo sapiens), sequence (P27695 whole entry, looked up): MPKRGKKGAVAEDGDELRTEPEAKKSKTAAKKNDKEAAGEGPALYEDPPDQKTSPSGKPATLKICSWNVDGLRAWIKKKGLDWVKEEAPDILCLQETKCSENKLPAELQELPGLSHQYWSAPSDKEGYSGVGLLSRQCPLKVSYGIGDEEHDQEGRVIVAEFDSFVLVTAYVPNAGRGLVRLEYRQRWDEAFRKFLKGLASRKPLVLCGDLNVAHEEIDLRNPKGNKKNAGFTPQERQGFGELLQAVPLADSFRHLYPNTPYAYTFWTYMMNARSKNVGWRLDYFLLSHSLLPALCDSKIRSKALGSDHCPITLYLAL

Turning to `CC(C)Oc1cccnc1N(C)C1CCN(Cc2ccccc2)CC1`, the Potency entry in [1], in [2], in assay [3], in [4], in assay [8] and in assay [9] was “inactive” in each case. Moreover, the Potency entry in assay [10], in assay [11] and in assay [12] was “inactive” throughout. The Potency in assay [5] was 4.47 µM (active). For the same molecule, the result in assay [6] and in assay [7] was inactive.

Consider `C[N+]1(C)C2CCC1CC(OC(=O)C(CO)c1ccccc1)C2` (stereo not drawn), for which the Potency result in assay [1], in assay [2], in [3], in [13], in [14] and in assay [15] was “inactive” throughout. For the same molecule, the Potency entry in [4], in assay [16], in [5], in assay [17], in [8] and in assay [9] was “inactive” throughout. The Potency result in assay [10], in assay [11], in [12] and in assay [18] was “inactive” throughout. Moreover, the call in assay [6] and in assay [7] was inactive.

Consider `CCCN1CCC[C@H](c2cccc(O)c2)C1`, for which the Potency result in assay [1], in assay [2], in assay [3], in [15], in assay [17] and in assay [8] was “inactive” throughout. For the same molecule, the Potency entry in assay [9], in [10], in [11], in [12] and in assay [18] was “inactive” in each case. The values for the Potency in assay [14] and in [5] were 14.1 µM (active) and 11.2 µM (active), respectively. In addition, the call in [6] and in assay [7] was inactive.

On to `CC(C)NC(C)Cc1ccc(I)cc1` (stereo not drawn), for which the Potency in assay [1] was 39.8 µM (active); in assay [13] it was 10 µM (active); in assay [14], 11.2 µM (active); in [5], 7.08 µM (active). Also, the Potency result in [2], in assay [3], in [8], in [9], in assay [10] and in assay [11] was “inactive” throughout. Further, the Potency entry in [12] and in assay [18] was “inactive” in each case. The outcome in assay [6] and in [7] was inactive.

With `CCCN(CCC)[C@@H]1CCc2ccc(O)cc2C1`, the Potency result in assay [2], in assay [3], in assay [15], in [4], in assay [17] and in assay [8] was “inactive” in each case. Besides, the Potency entry in assay [9], in assay [10], in [11], in [12] and in assay [18] was “inactive” each time. For the same molecule, the Potency is 8.91 µM (active) in assay [13], 14.1 µM (active) in assay [14] and 11.2 µM (active) in assay [5]. Further, the molecule was classed as inactive in [6] and in [7].

`NC1CC1c1ccccc1` (stereo not drawn): the Potency entry in [2], in [3], in [16], in [8], in [9] and in assay [10] was “inactive” each time. The Potency entry in assay [11], in assay [12] and in [18] was “inactive” in each case. Moreover, the Potency in assay [13], in assay [14], in assay [5] and in assay [17] was 10 µM (active) in each case. Besides, the molecule was classed as inactive in assay [7].

Take `Cc1nc(-c2ccc(-c3ccc(C(=O)N4CCc5cc6c(cc54)C4(CCN(C)CC4)CO6)cc3)c(C)c2)no1`: the Potency result in [1], in assay [2] and in assay [3] was “inactive” each time. Also, the Potency was 5.01 µM (active) in [13]; 11.2 µM (active) in [14]; 12.6 µM (active) in [15]; 11.2 µM (active) in assay [4]; 8.91 µM (active) in assay [16]; 10 µM (active) in assay [5]. Further, the Potency was 11.2 µM (active) in assay [17] and 10 µM (active) in [12].

As to `C[C@@H]1O[C@H](C[N+](C)(C)C)C[C@H]1O`, the Potency result in assay [1], in [2], in assay [3], in assay [13], in [14] and in [15] was “inactive” each time. Also, the Potency result in assay [4], in assay [16], in assay [5], in assay [17], in assay [8] and in [9] was “inactive” each time. Also, the Potency entry in assay [10], in assay [11], in assay [12] and in [18] was “inactive” throughout. The molecule was called inactive in [6] and in assay [7].
